Inconclusive results are not listed. Active and inactive are the calls of the source. Unless noted, calls follow the shape of the dose curve; as a rule, active = well fitted curve in the direction sought with a large enough effect in the repeat runs; inconclusive = weak or mixed curves; inactive = no such curve, though single readings can be large; an effect the other way counts as inactive or inconclusive.
Columns and labels:
[1] = qHTS assay to identify small molecule agonists of the peroxisome proliferator-activated receptor delta (PPARd) signaling pathway - cell viability counter screen (AID 743211); also: % is scaled to controls: 0 for no effect and ±100 for the full control effect; nearly all actives have a fitted effect of over 55% in size
Summary of the method: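 Counter screen for cytotoxicity run in parallel with the PPARd reporter screen. Beta-lactamase reporter HEK293H cells exposed to compounds 17 h; ATP-based CellTiter-Glo luminescence quantified viability.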

[2] = target: Peroxisome proliferator-activated receptor delta (Homo sapiens) (UniProt Q03181); experiment: qHTS assay to identify small molecule agonists of the peroxisome proliferator-activated receptor delta (PPARd) signaling pathway (AID 743212; calls by dose curve; also: % is scaled to controls: 0 for no effect and ±100 for the full control effect)
Sequence of Peroxisome proliferator-activated receptor delta (Homo sapiens) (Q03181 whole entry, looked up): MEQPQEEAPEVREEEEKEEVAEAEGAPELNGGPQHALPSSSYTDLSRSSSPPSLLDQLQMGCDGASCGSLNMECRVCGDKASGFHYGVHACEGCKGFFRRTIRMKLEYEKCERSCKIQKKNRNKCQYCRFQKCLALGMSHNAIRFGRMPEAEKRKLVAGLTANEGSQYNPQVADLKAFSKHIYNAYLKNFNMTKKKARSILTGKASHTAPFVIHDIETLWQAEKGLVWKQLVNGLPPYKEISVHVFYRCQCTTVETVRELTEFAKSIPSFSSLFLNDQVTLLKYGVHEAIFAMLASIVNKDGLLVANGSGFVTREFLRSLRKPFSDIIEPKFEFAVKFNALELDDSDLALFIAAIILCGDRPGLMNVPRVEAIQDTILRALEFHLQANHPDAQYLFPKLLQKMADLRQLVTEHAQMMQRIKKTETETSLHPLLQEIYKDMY
Summary of the method: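 Read-out: beta-lactamase FRET fluorescence after 2 h room-temperature incubation with LiveBLAzer B/G substrate. Cells were HEK293H carrying a UAS-bla reporter for PPARd, treated at 37 C with DMSO-dissolved compounds.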

[3] = qHTS assay to identify small molecule antagonists of the peroxisome proliferator-activated receptor delta (PPARd) signaling pathway - cell viability counter screen (AID 743213); also: % is scaled to controls: 0 for no effect and ±100 for the full control effect; nearly all actives have a fitted effect of over 50% in size
Summary of the method: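 HEK293H PPARd UAS-bla cells, 5 h pre-incubation, compound + L165041 300 nM final, 17 h 37 C; B/G FRET substrate 2 h RT; then CellTiter-Glo 30 min RT, luminescence.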

[4] = target: Peroxisome proliferator-activated receptor delta (Homo sapiens) (UniProt Q03181); experiment: qHTS assay to identify small molecule antagonists of the peroxisome proliferator-activated receptor delta (PPARd) signaling pathway (AID 743215; active = well fitted inhibition curve with a large enough effect in the signal ratio in the repeat runs, not every such curve was filed as active; the % refers to the signal ratio;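 also: cells stimulated with agonist L165041 at 300 nM final during compound exposure; series mostly up to about 62 µM; % is scaled to controls: 0 for no effect and ±100 for the full control effect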)
Summary of the method: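 Plated HEK293H PPARd-bla cells rested 5 h at 37 C and 5% CO2. Compound, then agonist L165041 at 300 nM final, was added; 17 h at 37 C followed. Substrate loading, 2 h room temperature, fluorescence measured.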

[5] = qHTS assay to identify small molecule agonists of the farnesoid-X-receptor (FXR) signaling pathway - cell viability counter screen (AID 743218); also: % is scaled to controls: 0 for no effect and ±100 for the full control effect; nearly all actives have a fitted effect of over 45% in size
Summary of the method: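 Viability of FXR-bla HEK 293T cells is measured by ATP-based CellTiter-Glo luminescence following 16 h compound treatment at 37 C and a prior 2 h room-temperature beta-lactamase substrate step.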

[6] = target: Bile acid receptor (Homo sapiens) (UniProt Q96RI1); experiment: qHTS assay to identify small molecule agonists of the farnesoid-X-receptor (FXR) signaling pathway (AID 743220; active = well fitted activation curve with a large enough effect in the signal ratio in the repeat runs, not every such curve was filed as active; the % refers to the signal ratio; also: % is scaled to controls: 0 for no effect and ±100 for the full control effect)
Sequence of Bile acid receptor (Homo sapiens) (Q96RI1 whole entry, looked up): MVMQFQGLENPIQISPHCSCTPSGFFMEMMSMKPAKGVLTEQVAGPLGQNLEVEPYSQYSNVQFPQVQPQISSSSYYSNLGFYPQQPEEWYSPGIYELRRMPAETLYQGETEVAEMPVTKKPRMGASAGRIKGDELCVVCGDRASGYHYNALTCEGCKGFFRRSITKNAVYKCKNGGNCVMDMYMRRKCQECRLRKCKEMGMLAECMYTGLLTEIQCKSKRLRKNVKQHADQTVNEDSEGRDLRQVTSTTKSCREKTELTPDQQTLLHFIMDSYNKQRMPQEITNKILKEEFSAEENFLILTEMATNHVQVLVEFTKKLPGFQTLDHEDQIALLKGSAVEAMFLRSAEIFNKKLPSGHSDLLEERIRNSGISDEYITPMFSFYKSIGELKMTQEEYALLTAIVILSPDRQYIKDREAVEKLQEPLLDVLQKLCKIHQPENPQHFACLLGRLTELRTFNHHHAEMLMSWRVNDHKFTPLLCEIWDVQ
Summary of the method: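 FXR-UAS-bla HEK 293T cells carrying a UAS-driven beta-lactamase reporter were plated for 5 h at 37C/5% CO2, then exposed to DMSO-dissolved Tox21 10K compounds for 16 h at 37C. A LiveBLAzer B/G FRET substrate was loaded for 2 h at room temperature before fluorescence reading.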

[7] = qHTS assay to identify small molecule antagonists of the farnesoid-X-receptor (FXR) signaling pathway - cell viability counter screen (AID 743221; active = well fitted cell-killing curve with a large enough effect in the repeat runs, not every such curve was filed as active; also: % is scaled to controls: 0 for no effect and ±100 for the full control effect; nearly all actives have a fitted effect of over 50% in size)
Summary of the method: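 Multiplexed counter screen: viability of FXR-bla HEK 293T cells under agonist stimulation by chenodeoxycholic acid (50 uM, final) and test compound for 16 h at 37 C, measured by CellTiter-Glo luminescence in the reporter wells.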

[8] = target: Vitamin D3 receptor (Homo sapiens) (UniProt P11473); experiment: qHTS assay to identify small molecule antagonists of the vitamin D receptor (VDR) signaling pathway (AID 743223; active = well fitted inhibition curve with a large enough effect in the signal ratio in the repeat runs, not every such curve was filed as active; the % refers to the signal ratio; also: % is scaled to controls: 0 for no effect and ±100 for the full control effect)
Sequence of Vitamin D3 receptor (Homo sapiens) (P11473 whole entry, looked up): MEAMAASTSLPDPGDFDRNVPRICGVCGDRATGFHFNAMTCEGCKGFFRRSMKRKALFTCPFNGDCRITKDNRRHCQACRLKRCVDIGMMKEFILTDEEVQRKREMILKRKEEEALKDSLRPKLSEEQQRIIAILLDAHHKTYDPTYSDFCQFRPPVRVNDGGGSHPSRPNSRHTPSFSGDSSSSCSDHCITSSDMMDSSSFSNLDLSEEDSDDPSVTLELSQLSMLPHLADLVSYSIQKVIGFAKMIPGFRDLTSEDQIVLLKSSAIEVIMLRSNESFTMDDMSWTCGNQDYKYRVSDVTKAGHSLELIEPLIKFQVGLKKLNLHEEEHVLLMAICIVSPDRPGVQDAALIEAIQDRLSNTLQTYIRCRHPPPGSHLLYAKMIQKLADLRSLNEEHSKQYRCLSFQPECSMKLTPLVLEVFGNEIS
Summary of the method: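 Cells carrying a VDR-driven beta-lactamase reporter (VDR-bla) were co-treated with compound and 3 nM final 1alpha,25-dihydroxyvitamin D3 for 16 h at 37C; reporter activity was measured as FRET substrate fluorescence after 2 h at room temperature.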

[9] = qHTS assay to identify small molecule agonists of the vitamin D receptor (VDR) signaling pathway - cell viability counter screen (AID 743224); also: series mostly up to about 63 µM; % is scaled to controls: 0 for no effect and ±100 for the full control effect; nearly all actives have a fitted effect of over 50% in size
Summary of the method: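 Compounds were pin-transferred onto VDR-bla cells plated 4 h earlier; following 16 h incubation at 37C, cell viability was quantified by CellTiter-Glo luminescence after 30 min at room temperature.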

[10] = qHTS assay to identify small molecule antagonists of the vitamin D receptor (VDR) signaling pathway - cell viability counter screen (AID 743225); also: % is scaled to controls: 0 for no effect and ±100 for the full control effect; nearly all actives have a fitted effect of over 50% in size
Summary of the method: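 HEK293T VDR-bla; cpd + 1a,25-(OH)2D3 3 nM final, 16 h 37C/5% CO2; B/G FRET substrate 2 h RT; then CellTiter-Glo 30 min RT, luminescence.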

[11] = qHTS assay to identify small molecule agonists of the NFkB signaling pathway (AID 1159509; active = well fitted curve in the direction sought with a large enough effect in the signal ratio in the repeat runs, not every such curve was filed as active; the % refers to the signal ratio)
Summary of the method: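 Beta-lactamase reporter assay run in quantitative high-throughput format on an NF-kB-responsive ME-180 line, with 5 hr compound treatment and a FRET-based blue/green fluorescence readout.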

[12] = qHTS assay to identify small molecule agonists of the NFkB signaling pathway - cell viability counter screen (AID 1159515; calls by dose curve; also: series mostly up to about 61 µM; % is scaled to controls: 0 for no effect and ±100 for the full control effect; nearly all actives have a fitted effect of over 55% in size)
Summary of the method: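 Parallel cytotoxicity counter screen in ME-180 cells carrying an NFkB-response-element beta-lactamase reporter, 2,000 cells/well. Compound exposure lasted 5 hr at 37 C, 5% CO2. Cell viability was quantified by CellTiter-Glo luminescence.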

[13] = qHTS assay to identify small molecule agonists of the endoplasmic reticulum stress response signaling pathway (AID 1159516; active = well fitted activation curve with a large enough effect in the signal ratio in the repeat runs, not every such curve was filed as active; the % refers to the signal ratio; also: % is scaled to controls: 0 for no effect and ±100 for the full control effect)
Summary of the method: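 Using a HeLa line with an ESRE-driven beta-lactamase gene, agonist activity was measured by FRET substrate fluorescence (460 and 530 nm emission) after cells were treated with compounds for 5 hr at 37 C and 5% CO2.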

[14] = qHTS assay to identify small molecule agonists of the endoplasmic reticulum stress response signaling pathway - cell viability counter screen (AID 1159517; calls by dose curve)
Summary of the method: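 Steps: seed 1,500 ESRE-bla HeLa cells per well; incubate overnight at 37 C, 5% CO2; add compounds in DMSO for 5 hr; run FRET substrate 2 hr RT; add CellTiter-Glo, wait 30 min, read luminescence.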

[15] = qHTS assay to identify small molecule antagonists of the retinoid-related orphan receptor gamma (ROR-gamma) signaling pathway - cell viability counter screen (AID 1159520)
Summary of the method: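 Tet-on ROR gamma CHO cells were given compounds for 2 hr, then doxycycline hyclate at 1 uM final, and incubated 16 hr at 37 C. Viability was measured as ATP content by CellTiter-Glo luminescence.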

[16] = target: Nuclear receptor ROR-gamma (Homo sapiens) (UniProt P51449); experiment: qHTS assay to identify small molecule antagonists of the retinoid-related orphan receptor gamma (ROR-gamma) signaling pathway (AID 1159521)
Summary of the method: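 Cells were plated, rested 4 h at 37 C, exposed to compounds for 2 h, then given 1 uM final doxycycline hyclate to induce RORγ expression. After 16 h, ONE-Glo luminescence from the ROR response element reporter was measured.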

[17] = qHTS assay to identify small molecule agonists of the AP-1 signaling pathway - cell viability counter screen (AID 1159525; calls by dose curve; also: nearly all actives have a fitted effect of over 55% in size)
Summary of the method: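 Same-well cytotoxicity counter screen of the Tox21 10K library in ME-180 cells. The readout is ATP-dependent luminescence after 5 h compound treatment. Data are normalised to DMSO and tetra n-octyl ammonium bromide controls.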

[18] = qHTS assay to identify small molecule agonists of the AP-1 signaling pathway (AID 1159526; calls by dose curve; also: % is scaled to controls: 0 for no effect and ±100 for the full control effect)
[19] = target: Vitamin D3 receptor (Homo sapiens) (UniProt P11473); experiment: qHTS assay to identify small molecule agonists of the vitamin D receptor (VDR) signaling pathway (AID 743222; calls by dose curve; also: % is scaled to controls: 0 for no effect and ±100 for the full control effect)
Summary of the method: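 Fluorescence from cleaved LiveBLAzer B/G FRET substrate served as readout. VDR-bla cells had been treated 16 h at 37C with test compounds in DMSO, following a 4 h settling period, and substrate was loaded for 2 h at RT.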

[20] = target: Bile acid receptor (Homo sapiens) (UniProt Q96RI1); experiment: qHTS assay to identify small molecule antagonists of the farnesoid-X-receptor (FXR) signaling pathway (AID 743217; active = well fitted inhibition curve with a large enough effect in the signal ratio in the repeat runs, not every such curve was filed as active; the % refers to the signal ratio; also: % is scaled to controls: 0 for no effect and ±100 for the full control effect)
Summary of the method: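 Screen of the Tox21 10K library in quantitative HTS format using FXR-UAS-bla HEK 293T reporter cells. Agonist chenodeoxycholic acid, 50 uM final, added with compounds; 16 h incubation at 37 °C; beta-lactamase FRET fluorescence measured.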

CN(C)CCn1nnnc1SCC1=C(C(=O)O)N2C(=O)[C@@H](NC(=O)Cc3csc(N)n3)[C@H]2SC1
inactive: Potency [1] | outcome [2] | Potency [3] | outcome [4] | outcome [5] | outcome [6] | Potency [7] | outcome [8] | outcome [9] | outcome [10] | outcome [11] | outcome [12] | outcome [13] | outcome [14] | Potency [15] | Potency [16] | outcome [17] | Potency [18]

O=[N+]([O-])c1ccc(Oc2ccc([N+](=O)[O-])cc2)cc1
inactive: Potency [1] | outcome [2] | Potency [3] | outcome [4] | outcome [6] | Potency [7] | outcome [19] | outcome [8] | outcome [9] | outcome [11] | outcome [12] | outcome [13] | outcome [14] | Potency [15] | Potency [16] | outcome [17] | Potency [18]

COc1cccc(Br)c1
inactive: Potency [1] | outcome [2] | Potency [3] | outcome [4] | outcome [5] | Potency [7] | outcome [19] | outcome [9] | outcome [11] | outcome [12] | outcome [13] | outcome [14] | Potency [15] | Potency [16] | outcome [17] | Potency [18]

CCn1cc(C(=O)O)c(=O)c2cc(F)c(N3CCN(C)CC3)cc21
inactive: Potency [1] | outcome [2] | Potency [3] | outcome [4] | outcome [5] | Potency [7] | outcome [11] | outcome [12] | outcome [13] | outcome [14] | activity, negative = cytotoxicity [15] 0.209% [at 19 µM] | activity change, negative = inhibition [16] -0.847% [at 19 µM] | viability change, negative = cytotoxic [17] 2.53% [at 15.8 µM] | activation [18] 0.51% [at 15.8 µM]

COc1ccc(COC=O)cc1
inactive: Potency [1] | outcome [2] | Potency [3] | outcome [4] | outcome [20] | outcome [5] | outcome [6] | Potency [7] | outcome [9] | outcome [10] | outcome [11] | outcome [12] | outcome [13] | outcome [14] | Potency [15] | Potency [16] | outcome [17] | Potency [18]

CC(C)CCCC(C)CCCC(C)CCCCC(C)CCCC(C)CCCC(C)C (stereo not given)
inactive: Potency [1] | outcome [2] | Potency [3] | outcome [4] | outcome [5] | Potency [7] | outcome [8] | outcome [10] | outcome [11] | outcome [12] | outcome [13] | outcome [14] | Potency [15] | Potency [16] | outcome [17] | Potency [18]

Cn1ccc2cc3c(cc21)CCN3C(=O)Nc1cccnc1
inactive: Potency [1] | outcome [2] | Potency [3] | outcome [4] | outcome [20] | outcome [5] | outcome [6] | outcome [8] | outcome [9] | outcome [10] | outcome [11] | outcome [12] | outcome [13] | outcome [14] | activity, negative = cytotoxicity [15] -0.672% [at 19 µM] | activity change, negative = inhibition [16] 207% [at 19 µM] | viability change, negative = cytotoxic [17] 0.227% [at 15.8 µM] | activation [18] -5.75% [at 15.8 µM]

O=C(O)c1ccc[n+]([O-])c1
inactive: Potency [1] | outcome [2] | Potency [3] | outcome [4] | Potency [7] | outcome [8] | outcome [9] | outcome [10] | outcome [11] | outcome [12] | outcome [13] | outcome [14] | Potency [15] | Potency [16] | outcome [17] | Potency [18]

C=C(C)C1CC=C(C)C(O)C1 (stereo not given)
inactive: Potency [1] | outcome [2] | Potency [3] | outcome [4] | outcome [5] | Potency [7] | outcome [9] | outcome [10] | outcome [11] | outcome [12] | outcome [13] | outcome [14] | Potency [15] | Potency [16] | outcome [17] | Potency [18]

C=C(C)C(=O)NCCC[N+](C)(C)C
inactive: Potency [1] | outcome [2] | Potency [3] | outcome [4] | outcome [20] | outcome [6] | Potency [7] | outcome [19] | outcome [8] | outcome [9] | outcome [10] | outcome [11] | outcome [12] | outcome [13] | outcome [14] | Potency [15] | Potency [16] | outcome [17] | Potency [18]

COc1ccc(NC(C)=O)cc1
inactive: Potency [1] | outcome [2] | Potency [3] | outcome [4] | outcome [5] | outcome [19] | outcome [8] | outcome [9] | outcome [10] | outcome [11] | outcome [12] | outcome [13] | outcome [14] | Potency [15] | Potency [16] | outcome [17] | Potency [18]

CC(=O)O[C@H](CC(=O)[O-])C[N+](C)(C)C
inactive: Potency [1] | outcome [2] | Potency [3] | outcome [4] | Potency [7] | outcome [9] | outcome [10] | outcome [11] | outcome [12] | outcome [13] | outcome [14] | Potency [15] | Potency [16] | outcome [17] | Potency [18]

COc1cccc(OC)c1
inactive: Potency [1] | outcome [2] | Potency [3] | outcome [4] | outcome [20] | outcome [5] | outcome [6] | Potency [7] | outcome [19] | outcome [8] | outcome [9] | outcome [10] | outcome [11] | outcome [12] | outcome [13] | outcome [14] | Potency [15] | Potency [16] | outcome [17] | Potency [18]

Reference: PubChem BioAssay (Tox21)
